The panel holds about 79,000 compounds, 15% with a hit somewhere; the sample as a whole holds those more often. The source made the active and inactive calls. Cut-off read from the data, not from the text of the source: active = growth inhibition above about 70%; inactive = the rest.

One assay is described as follows: NCI Yeast Anticancer Drug Screen. Data for the wt2 strain (AID 169).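 Note: 0% = growth of vehicle-treated yeast cultures.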 As to conditions: S. cerevisiae wt2 strain growth inhibition; at 3.7 µM; hits give high values. In short, it runs like this: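 Steps: yeast strain treated with compound; growth recorded; inhibition calculated relative to cultures given vehicle alone.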
For the compound `CN(C)CC(CN(C)C)C(=O)/C=C/c1ccc(Cl)cc1Cl`, the growth inhibition was -5% (inactive).

For `c1ccc2c(c1)ccn2CCc1c[nH]c2ccccc12`, the growth inhibition was -28% (inactive).

As for `Cc1ccccc1NC(=O)c1c(C)oc2c1C(=O)c1ccccc1C2=O`, the growth inhibition is -7% (inactive).

`CC(C)OC(=O)NNc1c(Cl)cc(Cl)cc1Cl`: the growth inhibition is 3% (inactive).

For `COc1ccc2nc3cccc([N+](=O)[O-])c3c(NCCNCCO)c2c1`, the growth inhibition was -1% (inactive).

In the case of `COc1ccc2c(c1)CCCC(Br)C2=O` (stereo not drawn), the growth inhibition is -53% (inactive).

As for `CCC(OC(C)=O)C1CC(C(C)C)CCC1C` (stereo not drawn), the growth inhibition was 7% (inactive).

As to `O=S(=O)(c1cccc(C(F)(F)F)c1)N1c2ccccc2-n2cccc2C1c1cccnc1` (stereo not drawn), the growth inhibition is -41% (inactive).

As for `c1ccc(-c2cc(C3CO3)c3ccccc3n2)cc1` (stereo not drawn), the growth inhibition was 1% (inactive).

For the compound `COc1ccc(/C=C2\SC(=S)N(/C=C3\C(=O)N(c4ccccc4)N=C3C)C2=O)cc1OC`, the growth inhibition is 2% (inactive).

Regarding `CC1=CC(=C(c2ccc(N)c(C)c2)c2ccc(N)c(C)c2)C=CC1=N`, the growth inhibition was -20% (inactive).

As to `CC1C(c2ccccc2)SC(=N)N1C` (stereo not drawn), the growth inhibition is 8% (inactive).

As for `CC(/C=C/c1ccc([N+](=O)[O-])o1)=N/N1CC(CN2CCOCC2)OC1=O` (stereo not drawn), the growth inhibition was 11% (inactive).

Regarding `O=C1c2cccc3cccc(c23)C(=O)N1CCNCCN1C(=O)c2cccc3cccc(c23)C1=O`, the growth inhibition was 0% (inactive).

As for `Cc1ccc([N+](=O)[O-])c2c(NCCC[N+](C)(C)[O-])c3ccccc3nc12`, the growth inhibition is -4% (inactive).

In the case of `COC(=O)C(Cc1c[nH]c2ccccc12)N1CN(C)c2ccccc2C1=O` (stereo not drawn), the growth inhibition was -2% (inactive).

Regarding `O=C(/N=N/C(=O)Oc1ccccc1)Oc1ccccc1`, the growth inhibition is -48% (inactive).

Turning to `COc1cc([C@@H]2c3cc4c(cc3[C@@H](NC(=O)NO)[C@H]3COC(=O)[C@H]23)OCO4)cc(OC)c1O`, the growth inhibition is 0% (inactive).

In the case of `CC1(C)CC(=O)C(/C=N/c2nc(-c3ccc(Br)cc3)cs2)=C(O)C1`, the growth inhibition is 3% (inactive).

`CCOC(=O)/C(=C/c1cccc(Cl)c1)N(CC)CC`: the growth inhibition is 11% (inactive).

On to `CC(C)OC(=O)NNc1cccc(Cl)c1`, for which the growth inhibition is 13% (inactive).

Turning to `CCC(=O)C1=C(O)c2cc(OC)ccc2CC1C(=O)OC` (stereo not drawn), the growth inhibition was 3% (inactive).

With `O=S(=O)(NC1CCCC(c2ccccc2)C1)c1ccccc1` (stereo not drawn), the growth inhibition is -7% (inactive).

Regarding `COc1ccc2nc3cccc([N+](=O)[O-])c3c(NCCCCCC(=O)O)c2c1`, the growth inhibition is 42% (inactive).

On to `CCO/C=C1\SC(=S)N(c2ccc(OCC)cc2)C1=O`, for which the growth inhibition is -38% (inactive).

With `COc1cc(OC)c(CSCC(NC(=O)OCC2c3ccccc3-c3ccccc32)C(=O)O)c(OC)c1` (stereo not drawn), the growth inhibition was 6% (inactive).

In the case of `COC(=O)c1ccccc1N=NNc1cccc(SC)c1`, the growth inhibition was -18% (inactive).

For the compound `CC1=NN(C(=O)c2ccccc2O)C(=O)/C1=C/c1ccco1`, the growth inhibition was 31% (inactive).

For `COc1ccccc1NC(=O)c1ccc(Cl)cc1`, the growth inhibition is -2% (inactive).

`CC(C)=CCC/C(C)=C/CN1C(=O)C=CC1=O`: the growth inhibition is 76% (active).

For the compound `O=C1CSC(c2ccccc2)N1c1ccc(-c2ccc(-n3c(-c4ccccc4)nc4ccccc4c3=O)cc2)cc1` (stereo not drawn), the growth inhibition is -3% (inactive).

As to `O=C(NCCNCCNC(=O)c1cc(-c2ccccc2)nc2ccccc12)c1cc(-c2ccccc2)nc2ccccc12`, the growth inhibition was -2% (inactive).

Turning to `Brc1ccc(B2Nc3ccccc3N2)cc1`, the growth inhibition was -4% (inactive).

For `CCOP(=O)(OCC)/C(C#N)=C/c1cccc(Oc2ccccc2)c1`, the growth inhibition was 1% (inactive).

Staying with this assay, now noted: S. cerevisiae wt2 strain growth inhibition; at 11.0 µM; hits give high values.
In the case of `CN(C)CC(CN(C)C)C(=O)/C=C/c1ccc(Cl)cc1Cl`, the growth inhibition is 2% (inactive).

For `c1ccc2c(c1)ccn2CCc1c[nH]c2ccccc12`, the growth inhibition was -20% (inactive).

In the case of `Cc1ccccc1NC(=O)c1c(C)oc2c1C(=O)c1ccccc1C2=O`, the growth inhibition was 14% (inactive).

Take `CC(C)OC(=O)NNc1c(Cl)cc(Cl)cc1Cl`: the growth inhibition was 2% (inactive).

On to `COc1ccc2nc3cccc([N+](=O)[O-])c3c(NCCNCCO)c2c1`, for which the growth inhibition is 4% (inactive).

Take `COc1ccc2c(c1)CCCC(Br)C2=O` (stereo not drawn): the growth inhibition is -22% (inactive).

`CCC(OC(C)=O)C1CC(C(C)C)CCC1C` (stereo not drawn): the growth inhibition is 0% (inactive).

Turning to `O=S(=O)(c1cccc(C(F)(F)F)c1)N1c2ccccc2-n2cccc2C1c1cccnc1` (stereo not drawn), the growth inhibition is 60% (inactive).

As for `c1ccc(-c2cc(C3CO3)c3ccccc3n2)cc1` (stereo not drawn), the growth inhibition is 12% (inactive).

As for `COc1ccc(/C=C2\SC(=S)N(/C=C3\C(=O)N(c4ccccc4)N=C3C)C2=O)cc1OC`, the growth inhibition was 26% (inactive).

Take `CC1=CC(=C(c2ccc(N)c(C)c2)c2ccc(N)c(C)c2)C=CC1=N`: the growth inhibition was -31% (inactive).

For the compound `CC1C(c2ccccc2)SC(=N)N1C` (stereo not drawn), the growth inhibition was 0% (inactive).

On to `CC(/C=C/c1ccc([N+](=O)[O-])o1)=N/N1CC(CN2CCOCC2)OC1=O` (stereo not drawn), for which the growth inhibition is 49% (inactive).

As to `O=C1c2cccc3cccc(c23)C(=O)N1CCNCCN1C(=O)c2cccc3cccc(c23)C1=O`, the growth inhibition is 0% (inactive).

As for `Cc1ccc([N+](=O)[O-])c2c(NCCC[N+](C)(C)[O-])c3ccccc3nc12`, the growth inhibition was 4% (inactive).

In the case of `COC(=O)C(Cc1c[nH]c2ccccc12)N1CN(C)c2ccccc2C1=O` (stereo not drawn), the growth inhibition is -4% (inactive).

Consider `O=C(/N=N/C(=O)Oc1ccccc1)Oc1ccccc1`, for which the growth inhibition is -54% (inactive).

`COc1cc([C@@H]2c3cc4c(cc3[C@@H](NC(=O)NO)[C@H]3COC(=O)[C@H]23)OCO4)cc(OC)c1O`: the growth inhibition is 3% (inactive).

As for `CC1(C)CC(=O)C(/C=N/c2nc(-c3ccc(Br)cc3)cs2)=C(O)C1`, the growth inhibition was 29% (inactive).

For the compound `CCOC(=O)/C(=C/c1cccc(Cl)c1)N(CC)CC`, the growth inhibition was 13% (inactive).

`CC(C)OC(=O)NNc1cccc(Cl)c1`: the growth inhibition was 80% (active).

As for `CCC(=O)C1=C(O)c2cc(OC)ccc2CC1C(=O)OC` (stereo not drawn), the growth inhibition was 8% (inactive).

Take `O=S(=O)(NC1CCCC(c2ccccc2)C1)c1ccccc1` (stereo not drawn): the growth inhibition was -3% (inactive).

As for `COc1ccc2nc3cccc([N+](=O)[O-])c3c(NCCCCCC(=O)O)c2c1`, the growth inhibition was 94% (active).

`CCO/C=C1\SC(=S)N(c2ccc(OCC)cc2)C1=O`: the growth inhibition was -59% (inactive).

With `COc1cc(OC)c(CSCC(NC(=O)OCC2c3ccccc3-c3ccccc32)C(=O)O)c(OC)c1` (stereo not drawn), the growth inhibition was 58% (inactive).

As to `COC(=O)c1ccccc1N=NNc1cccc(SC)c1`, the growth inhibition is 8% (inactive).

Consider `CC1=NN(C(=O)c2ccccc2O)C(=O)/C1=C/c1ccco1`, for which the growth inhibition was 80% (active).

Consider `COc1ccccc1NC(=O)c1ccc(Cl)cc1`, for which the growth inhibition is -2% (inactive).

On to `CC(C)=CCC/C(C)=C/CN1C(=O)C=CC1=O`, for which the growth inhibition was 100% (active).

On to `O=C1CSC(c2ccccc2)N1c1ccc(-c2ccc(-n3c(-c4ccccc4)nc4ccccc4c3=O)cc2)cc1` (stereo not drawn), for which the growth inhibition was -2% (inactive).

`O=C(NCCNCCNC(=O)c1cc(-c2ccccc2)nc2ccccc12)c1cc(-c2ccccc2)nc2ccccc12`: the growth inhibition is -1% (inactive).

As to `Brc1ccc(B2Nc3ccccc3N2)cc1`, the growth inhibition was 6% (inactive).

With `CCOP(=O)(OCC)/C(C#N)=C/c1cccc(Oc2ccccc2)c1`, the growth inhibition was 38% (inactive).

The values above are taken from PubChem BioAssay (NCI).
